Source: PubChem BioAssay AID1851 (National Center for Advancing Translational Sciences (NCATS), 2009)
Several values for one entry are separate records, joined by “and”; a condition that tells them apart may be missing. Equal entries are not always repeated. Among all 16,000 compounds or so, about 5,700 (36%) were called active. Not shown: some 24% with an inconclusive outcome. Calls follow the shape of the dose curve; as a rule, active = well fitted curve in the direction sought with a large enough effect; inconclusive = small, poorly fitted or top-dose-only effect, or effect the other way; inactive = no such curve, though single readings can be large or run the other way. The list shows a part of the results.
% is scaled to controls: 0 for no effect and ±100 for the full control effect.

These compounds were tested against Cytochrome P450 1A2 (Homo sapiens) (UniProt P05177) (assay: Cytochrome panel assay with activity outcomes). Settings: recombinant CYP, pro-luciferin dealkylation, luminescence, p450-cyp1a2; series mostly up to 57.1 µM; activity, negative = inhibition: at the top concentration.
Chain of Cytochrome P450 1A2 (Homo sapiens) (P05177 whole entry, looked up): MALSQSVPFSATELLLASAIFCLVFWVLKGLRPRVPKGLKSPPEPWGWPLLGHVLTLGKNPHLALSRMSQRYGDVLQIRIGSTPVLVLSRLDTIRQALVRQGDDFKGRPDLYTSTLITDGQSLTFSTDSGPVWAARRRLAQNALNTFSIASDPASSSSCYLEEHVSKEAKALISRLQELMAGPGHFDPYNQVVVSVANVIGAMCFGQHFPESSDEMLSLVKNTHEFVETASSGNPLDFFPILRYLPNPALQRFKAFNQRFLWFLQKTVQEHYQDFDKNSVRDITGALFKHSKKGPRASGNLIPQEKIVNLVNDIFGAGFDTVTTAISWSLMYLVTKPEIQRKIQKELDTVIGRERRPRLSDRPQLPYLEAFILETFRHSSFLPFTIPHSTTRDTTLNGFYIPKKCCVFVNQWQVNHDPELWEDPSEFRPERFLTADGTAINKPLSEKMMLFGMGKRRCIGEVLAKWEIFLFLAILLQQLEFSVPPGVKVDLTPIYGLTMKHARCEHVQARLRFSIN
In the case of `Cc1nc(NC(=O)c2ccccc2)sc1-c1csc(Nc2ccc(Cl)cc2Cl)n1`, the “activity, negative = inhibition” value is reported as -19.1% (inactive). `CS(=O)(=O)Nc1cccc(-c2cncnc2NCc2ccccc2)c1` was tested, and the AC50 was 25.1 µM (active). In the case of `N#Cc1c(-c2ccccc2)cc(C2CC2)nc1SCC(=O)c1cccs1`, the AC50 is reported as 0.562 µM (active). With `Cc1ccc(NC(=O)C(=O)NCc2ccc(/C=C(/C#N)C(=O)NCc3cccnc3)o2)cc1` the “activity, negative = inhibition” value was -13.3% (inactive). `CON/C=C(\C=Nc1ccccc1)c1ncc(C(F)(F)F)cc1Cl` was tested, and the AC50 was 2.24 µM (active). With `Nn1c(SCC(=O)N2CCOCC2)nnc1-c1ccccc1Cl` the “activity, negative = inhibition” value was 0.0084% (inactive). In the case of `N[C@@](CCc1ccccc1)(C(=O)O)c1ccccc1`, the activity, negative = inhibition is reported as -9.59% [at 11.4 µM] (inactive). With `C/C(Cl)=C\Cn1c(N2CCCC2)nc2c1c(=O)[nH]c(=O)n2C` the AC50 was 14.1 µM (active). In the case of `C=CCCC(=O)Nc1nc(C)c(-c2csc(Nc3ccc(Cl)cc3)n2)s1`, the AC50 is reported as 5.01 µM (active). For `CN(C)c1ccc(-c2cncnc2NCc2cccnc2)cc1`, the AC50 was 1 µM (active). `CN1CCN(c2ncnc3ccc(-c4ccccc4C#N)cc23)CC1` was tested, and the AC50 was 3.16 µM (active). For `CSCC[C@@H]1NC(=O)C/C=C\[C@@H](C)COC(=O)[C@@H](C)COC1=O`, the activity, negative = inhibition was 4.43% [at 11.4 µM] (inactive). For `O=C(c1cnccn1)N1CCC2(CC1)CN(c1ccccn1)C2`, the “activity, negative = inhibition” value was -12.9% (inactive). With `Cc1ccc(S(=O)(=O)N2CCN(C(=O)C3COc4ccccc4O3)CC2)cc1C` (centres undefined) the “activity, negative = inhibition” value was -49% (inactive). `CC(=O)OC[C@@H]1O[C@H](C/C=N\O[C@@H]2O[C@H](COC(C)=O)[C@@H](OC(C)=O)[C@H](OC(C)=O)[C@H]2OC(C)=O)C=C[C@@H]1OC(C)=O` was tested, and the activity, negative = inhibition was -3.65% [at 11.4 µM] (inactive). With `COCCNc1cc(-c2ccccc2CN(C)C)ncn1` the “activity, negative = inhibition” value was -16.8% (inactive). With `COc1c(NC(C)=O)c2ccccc2c2ccccc12` the AC50 was 0.398 µM (active). For `Cc1ccc(NC(=O)CCc2c(C)nc3ncnn3c2C)nc1`, the “activity, negative = inhibition” value was -18.5% (inactive). In the case of `Cc1ccccc1OCCNc1ccc(C(F)(F)F)cc1[N+](=O)[O-]`, the AC50 is reported as 0.891 µM (active). `N=C(N)SCC(=O)O` was tested, and the activity, negative = inhibition was -10.2% [at 2.29 µM] (inactive). With `C=CCN(CC=C)CC(O)Cn1c2ccccc2c2ccccc21` (centres undefined) the AC50 was 2 µM (active). With `CC1(C)CC(=O)C(C(C#Cc2ccccc2)C2=C(O)CC(C)(C)CC2=O)=C(O)C1` the “activity, negative = inhibition” value was -28.5% (inactive). For `Cc1ccc(C2=C(Cl)C(=O)C(c3ccc(C)cc3)=C(Cl)C2=O)cc1`, the “activity, negative = inhibition” value was -16.9% [at 2.29 µM] (inactive). In the case of `c1ccc2c(NCCN3CCOCC3)nc(-c3ccoc3)nc2c1`, the AC50 is reported as 5.01 µM (active). With `CC[N+](C)(CC)CCC[n+]1c(-c2ccccc2)c2cc(N)ccc2c2ccc(N)cc21` the AC50 was 12.6 µM (active). `O=C(Nc1nnc(SCc2ccc(Cl)cc2Cl)s1)C1COc2ccccc2O1` (centres undefined) was tested, and the “activity, negative = inhibition” value was -14.7% (inactive). In the case of `O=c1ccnc(SCc2ccc(Cl)cc2)[nH]1`, the activity, negative = inhibition is reported as -17.6% [at 11.4 µM] (inactive). In the case of `CCn1nc(C)c(NC(=O)/C=C/c2cnn(C)c2C)c1C`, the “activity, negative = inhibition” value is reported as -12% (inactive). In the case of `CCS(=O)(=O)N1CCC(C(=O)NCCCOC)CC1`, the “activity, negative = inhibition” value is reported as 2.72% (inactive). With `S=C(CSc1ccccc1)Nc1cccc2ccccc12` the AC50 was 1.26 µM (active). With `O=C(c1ccc(CN2CCc3ccccc3C2)cc1)N1CCc2ccccc2C1` the “activity, negative = inhibition” value was -22.3% (inactive). In the case of `CC(C)(Oc1ccc(Cl)cc1)C(=O)Nc1cccnc1`, the AC50 is reported as 2 µM (active). `CC(=O)N1CCC[C@@]2(CCN(Cc3ccccc3)C2)C1` was tested, and the “activity, negative = inhibition” value was 7.35% (inactive). In the case of `COc1cccc(C2=NOC(C(=O)NCc3ccccn3)C2)c1` (centres undefined), the “activity, negative = inhibition” value is reported as -26.4% (inactive). `COc1ccccc1-c1cncnc1-n1ccnc1` was tested, and the AC50 was 12.6 µM (active). `COc1ccc(NC(=O)N2CC3(CCN(C(=O)c4cnccn4)CC3)C2)cc1` was tested, and the “activity, negative = inhibition” value was -0.562% (inactive). In the case of `CSc1nc(O)c(Cc2ccccc2)c(=O)[nH]1`, the “activity, negative = inhibition” value is reported as 0.827% (inactive). `O=[N+]([O-])c1ccc([C@@H](Nc2ccccc2)c2ccc3cccnc3c2O)cc1` was tested, and the activity, negative = inhibition was -21.3% [at 2.29 µM] (inactive). In the case of `Nc1ccn([C@@H]2O[C@H](COC(=O)C34CC5CC(CC(C5)C3)C4)[C@@H](O)[C@@H]2O)c(=O)n1`, the activity, negative = inhibition is reported as -18.7% [at 2.29 µM] (inactive). For `Oc1ccc(Cn2c(-c3ccc(O)cc3)nc3ccccc32)cc1`, the activity, negative = inhibition was -5.47% [at 11.4 µM] (inactive). With `COc1ccc(C(=O)N2CCC[C@@]3(CCN(Cc4ccc(C#N)cc4)C3)C2)cc1` the “activity, negative = inhibition” value was -20.7% (inactive). In the case of `Cc1cc(-c2n[nH]c(=S)o2)c(C)n1-c1ccccc1`, the AC50 is reported as 14.1 µM (active). In the case of `CCc1c(O)nc2sc3ccccc3n2c1=O`, the AC50 is reported as 15.8 µM (active). `O=C(Cc1ccc(Cl)c(Cl)c1)OCCN1CCCC1` was tested, and the AC50 was 12.6 µM (active). `C=CCNC(=O)c1csc(-c2ccccc2)n1` was tested, and the AC50 was 0.631 µM (active). For `CC(C)(C)c1cc2cccnc2n1Cc1ccccc1`, the AC50 was 14.1 µM (active). `O=[N+]([O-])c1cccc(-c2nc(-c3ccccc3)c(-c3cccs3)[nH]2)c1` was tested, and the AC50 was 2.51 µM (active). In the case of `COCCN(C(=O)c1ccco1)c1nnc(-c2ccc(OC)cc2)s1`, the AC50 is reported as 15.8 µM (active). For `Cc1cc(C)c(NC(=O)C[C@H](CC(=O)O)c2cccc3ccccc23)c(C(=O)N2CCC3(CCCC3)CC2)c1`, the “activity, negative = inhibition” value was 2.66% (inactive). `CC(C)(C)NC(=O)C(=O)NNC(=O)c1ccccc1` was tested, and the “activity, negative = inhibition” value was 4.42% (inactive). For `CC[C@H](C)C(=O)O[C@@H]1C[C@H](C)C=C2C=C[C@H](C)[C@@H](CC[C@H]3C[C@@H](O)CC(=O)O3)[C@H]21`, the “activity, negative = inhibition” value was -9.48% [at 25.6 µM] (inactive). For `NC1=NC(=O)/C(=C/c2cccs2)S1`, the AC50 was 1.41 µM (active). With `CC(=O)NS(=O)(=O)c1ccc(NC(=S)NC(=O)C(C)(C)C)cc1` the “activity, negative = inhibition” value was 3.06% (inactive). In the case of `O=c1cc(N2CCOCC2)oc2c(-c3ccccc3)cccc12`, the AC50 is reported as 1.58 µM (active) and 200 nM (active). With `CO[C@H]1COC(=O)C/C=C\[C@@H](C)COC(=O)[C@@H](OCc2ccccc2)/C=C\[C@@H]1C` the activity, negative = inhibition was -1.45% [at 11.4 µM] (inactive). With `CS(=O)(=O)N1N=C(c2ccc(Br)cc2)CC1c1ccc2c(c1)OCO2` (centres undefined) the AC50 was 3.55 µM (active). With `NC(N)=N[C@@H]1C(O)[C@H](N=C(N)N)[C@@H](O)C(O)[C@H]1O` (some centres undefined) the activity, negative = inhibition was -4.87% [at 2.29 µM] (inactive). For `CC(=O)NCCNc1ncnc2ccc(-c3ccccc3C)cc12`, the AC50 was 0.631 µM (active). With `N=C(N)SCc1nc2ccccc2c(=O)n1-c1ccccc1Cl` the AC50 was 1.26 µM (active).
